# Source: PubChem (University of Kansas High Throughput Screening Laboratory)
# Pf apPOL inh – Pf-apPOL inhibitors, biochemical, fluorescence. Plasmodium falciparum apicoplast DNA polymerase (apPOL). Recombinant Pf-apPOL, molecular beacon fluorescence, 1.5 h. inhibition, % at 10 µM. 0.25% of 210,000 active. AID 1794808, 2022
# mHTT-CaM PPI inh – mutant huntingtin-calmodulin interaction inhibitors – biochemical, AlphaScreen, primary screen; AlphaScreen His-mHTT/GST-CaM binding, luminescence; inhibition, % at 15 µM; 3.6% of 190,000 active; AID 1671202, 2021;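 further: 0% = both proteins with DMSO and 100% = one protein alone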
# Active calls of the source: *; · = no result given. Most compounds without a hit are left out; they make up all but 3.5% or so of the library. No stated cut-off is given here; in the data, active means inhibition above about 50%; inactive means the rest.
SMILES,Pf apPOL inh,mHTT-CaM PPI inh
Cc1ccc(S(=O)(=O)n2c(C)nc3ccccc32)c(C)c1C,-2,-15
Cc1ccc(C(=O)N2CCC(CC(=O)NCCc3c[nH]c4ccc(Cl)cc34)CC2)cc1,-7,10
O=C(CSc1nc2[nH]ncc2c(=O)n1-c1ccc(Br)cc1)NCc1cccs1,-1,8
CN1CC2c3ccccc3OC(c3ccc4c(c3)OCO4)C2([N+](=O)[O-])O1 (configuration not stated),·,96*
CCCc1c(C)nc2c(C(=O)NCc3ccc(OC)cc3)c[nH]n2c1=O,-1,10
CC(C)c1ccc(C2Nc3ccc4ncccc4c3C3=C2C(=O)CCC3)cc1 (configuration not stated),1,65*
CCN1c2ccccc2-n2cccc2C12CCN(C(=O)Nc1cc(C)ccc1C)CC2,-2,0
COc1cc(/C=C(\C#N)c2nc3ccccc3[nH]2)cc(Br)c1O,8,1
COc1ccc(C2=NOC(C(=O)Nc3ccc4c(c3)OCO4)C2)cc1OC (configuration not stated),-1,55*
COc1ccc(C(C)NC(=O)c2c(C)noc2-c2ccccc2Cl)cc1 (configuration not stated),-4,-8
O=C1OC(c2cccc(Cl)c2)=N/C1=C\c1cccs1,4,53*
CC(=O)N1CC(C(=O)NCc2ccccn2)CCC1c1ccc(F)c(C)c1 (configuration not stated),-15,80*
CC(C)C(NC(=O)c1ccco1)C(=O)N1CCC(c2noc(-c3ccccc3)n2)CC1 (configuration not stated),0,-4
O=C(NCCNc1ccc(Nc2ccccn2)nn1)c1ncccn1,-1,100*
Fc1cc(F)c(C2SCCN2C(=S)NCCc2ccccc2)c(F)c1 (configuration not stated),·,59*
COc1ccc(NC(=O)c2cc(OC)c(OC)c(OC)c2)c([N+](=O)[O-])c1,1,-4
Cc1nc2c(C(=O)NCc3cccnc3)cnn2c(C)c1Cc1cccc(Br)c1,-9,58*
NC(=NOC(=O)c1c(F)cccc1F)c1ccccn1,-2,·
Cc1cc(NC(=O)CSc2nc3ccccc3s2)no1,0,-24
Cc1cc(C)c(S(=O)(=O)N2CCc3nc[nH]c3C2)cc1C,-3,13
COc1ccc(-c2c(Cc3ccccc3)[nH]n3c(=O)cc(-c4ccc([N+](=O)[O-])cc4)nc23)cc1,-1,9
O=C(c1cc2ccccc2o1)N1CCN(c2ccc(C(F)(F)F)cc2[N+](=O)[O-])CC1,17,47
CCSC1=N/C(=C\c2c(OC)cc(OC)cc2OC)C(=O)S1,-81,43
CN(C)S(=O)(=O)N1CCN(c2ccc(F)cc2)CC1,·,-3
O=C1NC(=Nc2ccc(F)cc2)S/C1=C/c1ccc(O)c(O)c1,30,57*
SMILES,Pf apPOL inh,mHTT-CaM PPI inh
CCN(CC)CCC(c1ccc(OC)cc1)c1c(O)cc(OC)cc1OC (configuration not stated),-2,16
O=C(Nc1cc(-c2ccccn2)no1)c1nccc2ccccc12,-7,0
CCNC(=O)C1Cc2ccccc2N2CCN(c3cnccn3)CC12 (configuration not stated),-1,7
Cc1cc(C2C(C#N)=C(N)N(c3cccc(C(F)(F)F)c3)C3=C2C(=O)CCC3)c(C)s1 (configuration not stated),-2,61*
COc1ccc(NC(=O)CN(c2ccc(Cl)cc2C)S(C)(=O)=O)c(OC)c1,-6,6
CCOc1ccc(NC(=O)CN2CCc3ccccc3C2C(=O)N2CCC(C)CC2)cc1 (configuration not stated),-3,13
N#C/C(=C\c1ccccc1/C=C(\C#N)c1ccc2c(c1)OCO2)c1ccc2c(c1)OCO2,·,73*
COc1ccccc1NC(=O)c1csc(-c2ccc(C)n2C)n1,-2,7
CC(C)=CC1C(CN)C1(C)C (configuration not stated),-5,96*
CCN1CCN(C(=O)c2ccc(C(C)(C)C)cc2)CC1,-6,-1
COc1ccc(Cc2c(C)nc(C3CC3)nc2N2CCN(C(C)=O)CC2)cc1,-5,13
COc1ccc(OC)c(S(=O)(=O)NCCC2CCN(C(=O)c3ccc(C)cc3)CC2)c1,-6,63*
COc1ccc(CN2CC[C@H]3C=CC[C@@H](C(=O)O)[C@H]3C2=O)cc1OC,-2,3
O=S(=O)(c1ccc2[nH]c3c(c2c1)CCCC3)N1CCc2ccccc21,-3,78*
